Data as given in PubChem BioAssay (NCATS).
Values joined by “and” are separate entries in the source; they are usually repeats but may differ in a detail not shown here. Identical values can stand only once. Records with an inconclusive call do not appear. A number with no mark means an inactive call. Active and inactive are the calls of the source. Calls come from the whole dose curve; as a rule, active = well fitted curve in the direction sought with a large enough effect; inconclusive = small, poorly fitted or top-dose-only effect, or another doubt; inactive = no such curve, though single readings can be large; an effect the other way counts as inactive or inconclusive.

Test: Quantitative highthroughput screen to assess conditional lethalithy of SEM cells grown in Human Plasma-Like Medium with dialyzed fetal bovine serum (HPLM+ds) (AID 1963882); note: nearly all actives have a fitted effect of over 35% in size
Conditions: SEM B-ALL cells in HPLM+ds, CellTiter-Glo viability, 48 h; series mostly up to 45.8 µM
Outline: (§1)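 Each medium arm—HPLM with 10% dialyzed FBS, or RPMI1640 with 5 mM glucose and 10% untreated or dialyzed FBS—was screened against an 11-point, 3-fold compound titration for 48 h at 37 °C, with CellTiter-Glo luminescence as endpoint.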
Potency is the fitted concentration of half-maximal effect.

Row | SMILES | Potency
1 | CNCC(O)c1ccc(O)cc1 (stereo not given) | inactive
2 | CCC1(c2ccc(N)cc2)CCC(=O)NC1=O (stereo not given) | inactive
3 | COC[C@H]1OC(=O)c2coc3c2[C@@]1(C)C1=C(C3=O)C2CCC(=O)[C@@]2(C)C[C@H]1OC(C)=O (stereo not given in full) | inactive
4 | COC[C@@H](NC(C)=O)C(=O)NCc1ccccc1 | inactive
5 | CC(C)N(CCNC(=O)CN1CCCC1=O)C(C)C | inactive
6 | O=c1[nH]c2ccccc2n1C1CCN(Cc2ccc(-c3[nH]c4cc5ncnc5cc4nc3-c3ccccc3)cc2)CC1 | inactive
7 | COc1ccc(C(=O)c2c(C)n(CCN3CCOCC3)c3cc(I)ccc23)cc1 | 20.9 µM (active)

Test: Quantitative highthroughput screen to assess conditional lethalithy of SEM cells grown in RPMI1640 with unreated serum (RPMI+s) (AID 1963883); note: nearly all actives have a fitted effect of over 35% in size;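 for viability: 100% = DMSO wells and 0% = empty wells without cells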
Conditions: SEM B-ALL cells, CellTiter-Glo viability, 48 h; series mostly up to 45.8 µM
Outline: as §1

Row | SMILES | Potency
8 | CC1(N2CCC(n3c([C@@H]4CCCNC4)nc4ccccc43)CC2)CCCCCCC1 | inactive
9 | O=C(O)CCCc1ccc(N(CCCl)CCCl)cc1 | 23.5 µM (active)
10 | COC[C@H]1OC(=O)c2coc3c2[C@@]1(C)C1=C(C3=O)C2CCC(=O)[C@@]2(C)C[C@H]1OC(C)=O (stereo not given in full) | inactive
11 | O=C(Nc1ccncc1)C(=O)c1cn(Cc2ccc(Cl)cc2)c2ccccc12 | 0.0526 µM (active)

Test: Quantitative highthroughput screen to assess conditional lethalithy of SEM cells grown in RPMI1640 with dialyzed fetal bovine serum (RPMI+ds) (AID 1963884); note: nearly all actives have a fitted effect of over 35% in size;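 for viability: 100% = DMSO control wells and 0% = empty wells without cells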
Conditions: SEM B-ALL cells, RPMI+dialyzed FBS, CellTiter-Glo viability, 48 h; series mostly up to 45.8 µM
Outline: as §1

Row | SMILES | Potency
12 | CNCC(O)c1ccc(O)cc1 (stereo not given) | inactive
13 | CCN1CCN(C(=O)Cc2ccc(Nc3ncc(F)c(Nc4ccc(C(=O)Nc5ccccc5Cl)cc4)n3)cc2)CC1 | 4.69 µM (active)
14 | O=c1cccc2n1CC1CNC[C@H]2C1 | inactive
15 | COC[C@@H](NC(C)=O)C(=O)NCc1ccccc1 | inactive
16 | O=C(O)c1nn(Cc2ccc(Cl)cc2Cl)c2ccccc12 | inactive

Test: Cellular viability qHTS for adrenocortical cancer (ACC) cell line SW-13 (AID 1963989); note: nearly all actives have a fitted effect of over 65% in size;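 for activity (max response): cells grown in serum-free medium with ITS supplement; % is set by controls: 0 for no effect and ±100 for the full control effect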
Conditions: SW-13 ACC cells viability, CellTiter-Glo, 48 h; activity (max response): active compounds read low
Outline: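 IC50 and maximal-response values come from four-parameter logistic fits of titration data. SW-13 cells in serum-free medium received compounds (up to 46 uM final) for 48 h before CellTiter-Glo luminescence.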

Row | SMILES | activity (max response) | Potency
17 | Cc1ncsc1CCCl | 10.3% | 
18 | Cc1nnc2n1-c1sc(CCC(=O)N3CCOCC3)cc1C(c1ccccc1Cl)=NC2 | 5.36% | 
19 | CNCC(O)c1ccc(O)cc1 (stereo not given) | -3.15% and -7.74% | 
20 | CCCC[N+]1(C)[C@H]2CC(OC(=O)[C@H](CO)c3ccccc3)C[C@H]1[C@H]1O[C@H]12 (stereo not given in full) | -1.99% | 
21 | C[C@@H]1CN(Cc2ccc(F)cc2)CCN1C(=O)COc1ccc(Cl)cc1NC(N)=O |  | 5.01 µM (active)
22 | CC1(N2CCC(n3c([C@@H]4CCCNC4)nc4ccccc43)CC2)CCCCCCC1 |  | 28.2 µM (active)
23 | O=S(=O)(F)Cc1ccccc1 | 2.11% | 
24 | CC(C)NCC(O)c1ccc(N)c(C#N)c1 (stereo not given) | 6.97% | 
25 | COC[C@H]1OC(=O)c2coc3c2[C@@]1(C)C1=C(C3=O)[C@@H]2CC[C@H](O)[C@@]2(C)C[C@H]1OC(C)=O | -16.1% | 
26 | O=C(O)C(Cl)Cl | 11.1% | 
27 | O=C(O)CCCc1ccc(N(CCCl)CCCl)cc1 | 1.67% and -8.76% | 
28 | CCC(=O)O[C@@H]1C=C2CCC3C(CCC4(C)C3CC[C@@H]4OC(=O)CC)C2CC1 (stereo not given in full) | 1.7% | 
29 | O=c1cccc2n1CC1CNC[C@H]2C1 | -2.44% | 
30 | O=C(CCl)c1ccc(Cl)cc1Cl | -3.67% | 
31 | CCC1(c2ccc(N)cc2)CCC(=O)NC1=O (stereo not given) | -1.13% and 5.11% | 
32 | COc1ccc(N(C(=O)Oc2c(C)cccc2C)c2ccnc(Nc3ccc(N4CCN(C)CC4)cc3)n2)c(OC)c1 |  | 8.91 µM (active)
33 | CC(=O)OC1(c2ccccc2)CCN(CCc2ccccc2)CC1 | -14.1% | 
34 | CCOP(=O)(OCC)C(C)NC(=O)N(CCCl)N=O (stereo not given) | 3.2% | 
35 | CC1(C)C(=O)N(c2ccc(C#N)c(C(F)(F)F)c2)C(=S)N1Cc1ccc(-c2cn[nH]n2)cc1 |  | 25.1 µM (active)
36 | Oc1cc(Cl)ccc1Oc1ccc(Cl)cc1Cl |  | 7.94 µM (active) and 13 µM (active)
37 | NCCc1cc(O)c(O)cc1O | 6.64% | 
38 | COC[C@@H](NC(C)=O)C(=O)NCc1ccccc1 | 8.1% and 13.7% | 
39 | COc1cc(CC(C)N)c(OC)cc1Br (stereo not given) | -4.97% | 
40 | N=c1c2c(-c3ccccc3)c(-c3ccccc3)n(Cc3ccccc3)c2ncn1C1CCC(O)CC1 (stereo not given) |  | 17.8 µM (active)
41 | Oc1ccc(Cl)cc1 | 10.2% | 
42 | O=C(Nc1ccncc1)C(=O)c1cn(Cc2ccc(Cl)cc2)c2ccccc12 |  | 0.126 µM (active)
43 | CCN1CCCC1CNC(=O)C(O)(c1ccccc1)c1ccccc1 (stereo not given) | -3.88% | 
44 | CC(C)=C[C@@H]1[C@@H](C(=O)OCc2coc(Cc3ccccc3)c2)C1(C)C | -18.7% | 
45 | CCC1(C2=NCCN2)Cc2ccccc2O1 (stereo not given) | 12% | 
